# WT yeast gro inh: growth inhibition of WT yeast, mitochondrial fusion screen; 190,000 compounds, 2.1% hits; inhibition, % at 10 µM; mitochondrial fusion phenotypic screen, WT strain; in the data active = inhibition above about 58%; tested in S. cerevisiae
# Lmaj promast: inhibitors of Leishmania major promastigote growth; Leishmania major promastigotes, resazurin fluorescence viability; inhibition, % at 10 µM; 200,000 compounds, 9% hits; AID 1063; in the data active = inhibition above about 50%;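 note: promastigotes grown with compound for 44 hours at 28 °C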
# CHOP inhibitor: blocks CHOP induction under ER stress; CHO-K1 CHOP-promoter luciferase, tunicamycin-induced, 15-18 h; 220,000 compounds, 3.8% hits; AID 2732; inhibition, % at 10 µM;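 active = compounds that reduced the stress-induced luciferase reporter signal by more than about 70% of percent inhibition, limit read from the data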;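 note: 0% = tunicamycin plus vehicle and 100% = wells without tunicamycin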
# RAM inhibit: blocks the yeast RAM network; S. cerevisiae dse1pr::URA3 reporter, 5-FOA growth OD615, 2 d; analog-sensitive cbk1-as2 kinase mutant strain; inhibition, % at 50 µM; 190,000 compounds, 1.8% hits; AID 868;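 active = inhibition above a set limit, 3 SD over mean compound inhibition, cut at about 8.4% in these data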;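 note: 0% = DMSO-only wells with no growth and 100% = 10 µM 1-NA-PP1 full growth; inhibition rescues growth on 5-FOA so higher OD means more RAM inhibition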
# Numbers without * were called inactive; . = no result shown. Only some compounds are listed: those with a hit (about 13% of all), similar ones and a draw of the others.
SMILES,WT yeast gro inh,Lmaj promast,CHOP inhibitor,RAM inhibit
CCOC(=O)c1csc(NC(=O)COc2ccc(Cl)cc2Cl)n1,51,-4,71*,0
O=C(NC(=S)NC1CCCCCC1)c1cncc(Br)c1,45,61*,18,3
O=S(=O)(N1CCCCC1)N1CCN(CC(O)COc2ccc3cc(Br)ccc3c2)CC1 (centres undefined),12,-4,87*,1
O=C(COc1ccccc1-c1ccccc1)N/N=C/c1ccccn1,39,23,77*,11*
COc1ccc(NC(=O)Cc2coc3cc(C)ccc23)cc1S(=O)(=O)N1CCOCC1,-1,-6,-12,1
c1ccc(-c2ccccc2OCCCN2CCCCCC2)cc1,14,98*,11,1
N/C(=N\OC(=O)C12CC3CC(CC(C3)C1)C2)c1ccccc1,87*,13,0,1
CCCCOc1ccc(C2C(C(=O)c3ccc(C)o3)=C(O)C(=O)N2CC2CCCO2)cc1 (centres undefined),1,53*,40,2
COc1ccccc1N1CCN(C(=O)c2ccc(NS(=O)(=O)c3ccc(C)cc3)cc2)CC1,2,19,15,1
O=C(CN1CCNCC1)Nc1ccccc1Cl,19,-5,58,-1
Cc1ccc(Nc2nnc(SCc3cc(=O)n4cc(C)ccc4n3)s2)cc1,3,68*,5,11*
Cc1nccc2[nH]c(=O)c(C(=O)NC3CCCCC3C)cc12 (centres undefined),2,99*,64,0
Cc1oc2c(c1C(=O)c1ccccc1)C(=O)C(=O)c1ccccc1-2,84,100*,.,2
CCN(CC)S(=O)(=O)c1ccc(OC)c(NC(=O)c2cccc(C)c2[N+](=O)[O-])c1,-5,5,9,7
CC1=CCC2([N+](=O)[O-])CN(CC(=O)O)CC1([N+](=O)[O-])C2 (centres undefined),-7,-4,-6,2
COc1ccccc1/C=C/C=N/NC(=O)c1ccc2nc[nH]c2c1,3,56*,1,1
Cc1ccsc1CN1CC(=O)N(c2c(C)cccc2C)C1=S,27,53*,26,3
COc1ccc(NC(=O)CCN2CCCC(C)C2)cc1 (centres undefined),-19,2,28,0
Cc1c(NC(=O)c2ccc3c4c(cccc24)CC3)c(=O)n(-c2ccccc2)n1C,2,-1,11,2
CCn1c(COc2ccccc2Cl)nnc1SCC(=O)Nc1ncccc1C,-2,-6,14,0
COc1ccc(-c2cc(CCCC(=O)N3CCN(c4ccc(OC)cc4)CC3)no2)cc1,4,-4,95*,5
Cc1cccc(C)c1NC(=O)CSc1nnc([C@H](C)NC(=O)OC(C)(C)C)o1,8,-4,79*,0
CCCCN(C(=O)c1ccco1)c1nnc(-c2cc(OC)c(OC)c(OC)c2)s1,1,-7,73*,6
O=[N+]([O-])c1cc(CSC2=NCCN2)ccc1O,.,.,3,.
CCC(=O)c1ccc(OCC(=O)c2ccc3c(c2)NC(=O)CO3)cc1,.,.,14,.
SMILES,WT yeast gro inh,Lmaj promast,CHOP inhibitor,RAM inhibit
CCC(=O)c1ccc(OCC(O)CNC(C)c2ccccc2)cc1 (centres undefined),9,6,-4,1
O=C(Nc1cccc(-c2cn3cccnc3n2)c1)c1ccco1,-11,100*,19,1
O=C(N/N=C/c1ccc([N+](=O)[O-])o1)c1ccncc1,.,.,-1,.
COCCCNC(=S)N(Cc1cccnc1)Cc1ccc(OC)c(OC)c1,-27,89*,36,1
Cc1c(NC(=S)NC(NC(=O)C(C)C)C(Cl)(Cl)Cl)c(=O)n(-c2ccccc2)n1C (centres undefined),5,-5,4,1
COc1ccc(N2C(=O)C3CCCN3C2c2ccc(C)o2)cc1 (centres undefined),-11,-8,-16,0
Cc1nonc1NC(=O)c1ccc(Cl)c(S(=O)(=O)N2CCCCC2)c1,20,7,-2,0
CC(NCc1ccc(F)cc1)C(=O)Nc1cc(S(=O)(=O)N2CCCCC2)ccc1Cl (centres undefined),2,62*,14,0
CCOc1cc([C@@H]2C[C@H]3CN(c4ccccc4)C(=O)[C@]34CCCN24)ccc1OC,-3,2,84*,1
CC(C)(C)C(=O)/C(=C/c1ccncc1)n1cncn1,3,100*,85*,2
O=C(O)C(Cc1c[nH]c2ccccc12)N1C(=O)c2ccccc2C1=O (centres undefined),.,.,-2,.
CCOC(=O)C1CCN(CC(O)COCc2ccc3c(c2)OCO3)CC1 (centres undefined),-4,86*,3,-1
CN1CCN(C2=Cc3cc(Cl)ccc3Sc3cc(F)ccc32)CC1,95*,100*,-27,3
CN(CC(=O)Nc1nc2ccccc2s1)S(=O)(=O)c1ccc(Br)cc1,5,16,-1,4
CCN(Cc1ccccc1)C(=O)CCc1nc(-c2ccc(C)cc2)no1,22,-1,71*,3
Cc1ccc(C(=O)NCC(=O)O)o1,-11,-6,-21,0
COC(=O)c1ccn(C(=O)c2ccc(Cl)cc2)n1,93*,-1,-11,0
Cc1cccc(C)c1NC(=O)CCCN1CC(C)OC(C)C1 (centres undefined),-5,66*,-9,1
Cn1ncc(N=Cc2ccc([N+](=O)[O-])cc2)c1C(=O)Nc1ccccc1,1,4,-14,1
O=C(Nc1ccc(S(=O)(=O)N2CCOCC2)cc1)c1ccc(=O)[nH]c1,.,.,2,.
CCC(C)NCCOCCOc1cc(C)c(Cl)c(C)c1 (centres undefined),17,87*,-8,0
CCC(=O)Nc1ccc(NC(=S)NC(=O)c2cc3ccccc3o2)cc1,7,-2,9,3
Cc1cc(N2CCCC2)nc(-c2ccccc2O)n1,7,-4,6,-1
Cc1nc2ccccc2c2oc(C(=O)Nc3ccc(C(C)C)cc3)cc12,61*,36,17,-1
Fc1ccc2c(c1)C(c1ccncc1)=NNC(c1cccnc1)=N2,-2,-1,6,2
SMILES,WT yeast gro inh,Lmaj promast,CHOP inhibitor,RAM inhibit
COc1cc(/C=N/Nc2nc(Nc3ccccc3)nc(N3CCOCC3)n2)ccc1OC(=O)c1ccco1,7,22,-30,4
Nc1nc(SCC(=O)Nc2ccc(Cl)cn2)n[nH]1,-2,-3,-34,0
Cc1nn(C)c(C)c1NC(=O)CSc1nc(-c2ccccc2Cl)nc2c1cnn2-c1ccccc1,5,-1,19,3
CCOC(=O)N/N=C(/C)c1ccc(N2C(=O)C3CCCCC3C2=O)cc1 (centres undefined),-17,-5,34,2
CCC(C)Oc1cccc(C(=O)Nc2ccccc2N2CCOCC2)c1 (centres undefined),34,-2,75*,3
CSc1ccccc1NC(=O)CSCc1ccccc1Br,34,2,72*,1
